Measurements: PubChem BioAssay AID1159580 (chemical genetic matrix, 2015)
About 2,000 (36%) of roughly 5,500 compounds were called active. Not shown: some 18% with an inconclusive outcome. Rule as the data show it: active = normalized growth mostly below about 0.91 (no sharp cut-off); inconclusive = no clear call, values can overlap the other calls; inactive = mostly above about 0.92. The list shows a part of the results.

Test: chemical genetic growth profiling, strain panel (AID 1159580);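 also: tested at 20 µM; growth read once vehicle control cultures reached saturation at 30 °C; 1 = growth at the plate median or of vehicle wells; lower values mean less growth of the strain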
Conditions: S. cerevisiae deletion strains, growth OD
[1] = locus YHR030C, strain SLT2, active compounds read low
[2] = locus YJL095W, strain BCK1, active compounds read low

Measured: normalized growth

O=C(O)CCC(=O)C(=O)O
inactive: locus YAL013W, strain DEP1, active compounds read low 1.01 | locus YBR021W, strain FUR4, active compounds read low 1.01 | locus YBR229C, strain ROT2, active compounds read low 1.01 | locus YCL029C, strain bik1, active compounds read low 1.03 | locus YDL035C, strain GPR1, active compounds read low 1.03 | locus YDL074C, strain BRE1, active compounds read low 1.05 | locus YDL101C, strain DUN1, active compounds read low 1.02 | locus YDL185W, strain tfp1, active compounds read low 1.03 | locus YDL192W, strain arf1, active compounds read low 1.05 | locus YDR101C, strain arx1, active compounds read low 1.05 | locus YDR162C, strain NBP2, active compounds read low 1.02 | locus YDR318W, strain mcm21, active compounds read low 1.01 | locus YDR388W, active compounds read low 1.02 | locus YDR502C, strain sam2, active compounds read low 1.03 | locus YEL061C, strain CIN8, active compounds read low 1.01 | locus YER110C, active compounds read low 1.03 | locus YER155C, strain BEM2, active compounds read low 1 | locus YER167W, strain BCK2, active compounds read low 1.01 | locus YGL078C, strain dbp3, active compounds read low 1.02 | locus YGL086W, strain mad1, active compounds read low 1 | locus YGL248W, strain PDE1, active compounds read low 1.01 | locus YGR135W, strain pre9, active compounds read low 0.987 | locus YGR229C, strain SMI1, active compounds read low 1.03 | locus YGR252W, strain gcn5, active compounds read low 0.942 | [1] 1.01 | locus YHR079C, strain IRE1 (second series), active compounds read low 1.03 | locus YHR094C, strain hxt1, active compounds read low 1.01 | locus YHR129C, strain ARP1, active compounds read low 1.02 | locus YHR200W, strain rpn10, active compounds read low 1 | locus YIL066C, strain RNR3, active compounds read low 1.01 | locus YIL073C, strain SPO22, active compounds read low 1.07 | locus YIL125W, strain kgd1, active compounds read low 1.02 | locus YIR030C, strain dcg1, active compounds read low 1.03 | [2] 1.02 | locus YJL134W, strain LCB3, active compounds read low 1 | locus YJL168C, strain set2, active compounds read low 1.01 | locus YJL187C, strain SWE1 (second series), active compounds read low 1.02 | locus YJR043C, strain POL32, active compounds read low 1.01 | locus YJR075W, strain HOC1, active compounds read low 1 | locus YKL009W, strain mrt4, active compounds read low 1.05 | locus YKL068W, active compounds read low 1.01 | locus YKL085W, strain MDH1 (second series), active compounds read low 1.01 | locus YKL085W, strain MDH1, active compounds read low 1.01 | locus YKL190W, strain CNB1, active compounds read low 1.01 | locus YKR001C, strain vps1, active compounds read low 1.05 | locus YLR039C, strain RIC1, active compounds read low 1.05 | locus YLR058C, strain SHM2, active compounds read low 1.01 | locus YLR102C, strain apc9, active compounds read low 1.01 | locus YLR262C, strain YPT6, active compounds read low 1.05 | locus YLR268W, strain sec22, active compounds read low 1.03 | locus YLR330W, strain CHS5, active compounds read low 1.01 | locus YLR342W, strain FKS1 (second series), active compounds read low 1.01 | locus YLR371W, strain rom2, active compounds read low 1.01 | locus YLR418C, strain cdc73, active compounds read low 1.02 | locus YML016C, strain PPZ1, active compounds read low 1.01 | locus YML032C, strain rad52, active compounds read low 0.995 | locus YML124C, strain tub3, active compounds read low 1.02 | locus YMR078C, strain ctf18, active compounds read low 1.03 | locus YMR223W, strain ubp8, active compounds read low 1 | locus YMR307W, strain GAS1, active compounds read low 1.05 | locus YNL067W, strain RPL9B, active compounds read low 1.01 | locus YNL128W, strain TEP1, active compounds read low 1.04 | locus YNL233W, strain BNI4, active compounds read low 1.01 | locus YNL250W, strain rad50, active compounds read low 1.03 | locus YNL271C, strain bni1, active compounds read low 1.04 | locus YNL298W, strain CLA4, active compounds read low 1.01 | locus YNL307C, strain MCK1, active compounds read low 1.04 | locus YNR052C, strain pop2, active compounds read low 1.02 | locus YOL012C, strain htz1 0.918 | locus YOL147C, strain pex11, active compounds read low 1.02 | locus YOR061W, strain CKA2, active compounds read low 1.01 | locus YOR069W, strain VPS5, active compounds read low 1 | locus YOR136W, strain idh2, active compounds read low 1.02 | locus YOR144C, strain elg1, active compounds read low 1.02 | locus YOR184W, strain ser1, active compounds read low 1.02 | locus YOR316C, strain cot1, active compounds read low 1.02 | locus YPR119W, strain clb2, active compounds read low 1.02 | locus YPR141C, strain kar3, active compounds read low 1.02 | locus YPR163C, strain tif3, active compounds read low 1.03 | locus YPR167C, strain met16, active compounds read low 1.05 | strain wtn01, active compounds read low 1.02

O=C(O)CS
inactive: [1] 1.05 | locus YHR079C, strain IRE1, active compounds read low 1.02 | [2] 1.04 | locus YJR066W, strain TOR1, active compounds read low 0.941 | locus YLR113W, strain HOG1, active compounds read low 1.07 | locus YNL183C, strain NPR1, active compounds read low 1.02 | locus YOR231W, strain MKK1, active compounds read low 1.08 | locus YPL256C, strain CLN2, active compounds read low 1.05
